Among all 5,600 compounds or so, about 780 (14%) were called active. Another 3% or so got no clear call; they are omitted. These entries were drawn from the full list. Unmarked numbers belong to inactive results.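 Rule for the calls: active = mean signal decrease across replicates above about 35% based on untreated-well scatter, with enough replicates individually passing (limit read from the data); inconclusive = no rule stated though some were filed; inactive = the rest.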

The test is described as follows: cytotoxicity in mouse NIH/3T3 fibroblasts, confirmation, cytotoxicity control for T. cruzi proliferation inhibitor project, cell-based, cherry-pick, single point (AID 651742).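 Note: 0% = median of neutral control wells and 100% = median of positive control wells.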 To be noted: NIH/3T3 viability, CellTiter-Glo ATP luminescence, 90 h; at 8.35 µM; active compounds read high. On the technique in general: Cellular ATP, detected with luciferase, serves as a proxy for viable cell number.
Consider `C[C@@H]1CCCCO[C@H](CN(C)C(=O)Nc2ccc(C(F)(F)F)cc2)[C@H](C)CN([C@H](C)CO)C(=O)c2cc(NC(=O)Nc3ccc(C(F)(F)F)cc3)ccc2O1`, for which the cytotoxicity (signal decrease) was -8.85%. Next, `C[C@@H]1CN([C@H](C)CO)C(=O)c2cc(NC(=O)Nc3ccc(F)cc3)ccc2O[C@@H](C)CCCCO[C@@H]1CN(C)CC1CCCCC1`: 24.8%; `O=C(CN1CCOCC1)N1CCCCN2[C@@H](CO)[C@H](c3ccc(-c4ccccc4)cc3)[C@@H]2C1`: 8.85%.

On to `C[C@@H]1CCCCO[C@H](CN(C)C(=O)NC2CCCCC2)[C@H](C)CN([C@H](C)CO)C(=O)c2cc(NS(=O)(=O)c3ccc(Cl)cc3)ccc2O1`, for which the cytotoxicity (signal decrease) was -21.2%. Next, `O=C(c1ccc(F)cc1)N1CCCCN2[C@H](C1)[C@@H](c1ccc(C#CC3(O)CCCC3)cc1)[C@@H]2CO`: 2.43%; `CC(=O)N1[C@H](CNC(=O)C2CC2)[C@@H](c2ccc(-c3cccc(F)c3)cc2)[C@@H]1CO`: 3.63%. With `O=S(=O)(Cc1ccccc1)N1CCCCN2[C@@H](CO)[C@@H](c3ccc(-c4ccc(F)cc4)cc3)[C@@H]2C1`, the cytotoxicity (signal decrease) is 68.5% (active). As for `COCC(=O)N(C)C[C@@H]1Oc2ncc(C#Cc3ccccc3OC)cc2C(=O)N([C@@H](C)CO)C[C@H]1C`, the cytotoxicity (signal decrease) is 1.95%. Take `CNC[C@@H]1Oc2cc(C#CCC3CCCC3)ccc2S(=O)(=O)N([C@H](C)CO)C[C@H]1C`: the cytotoxicity (signal decrease) is -4.17%.

For `C[C@@H]1CN([C@H](C)CO)C(=O)c2cccc(NC(=O)c3cnccn3)c2O[C@@H]1CN(C)Cc1ccc(C(=O)Nc2ccccc2N)cc1`, the cytotoxicity (signal decrease) is 32.5%. Next, `COc1ccc(NC(=O)N(C)C[C@@H]2OCCCC[C@@H](C)Oc3ccc(NS(=O)(=O)c4ccc(Cl)cc4)cc3C(=O)N([C@H](C)CO)C[C@H]2C)cc1`: -38.7%; `C[C@@H]1CN([C@H](C)CO)S(=O)(=O)c2ccc(C#CC3CCCC3)cc2O[C@@H]1CN(C)C(=O)Cc1ccncc1`: 4.33%.

As to `C[C@H]1CN([C@@H](C)CO)C(=O)c2cc(NC(=O)Nc3ccc4c(c3)OCO4)ccc2O[C@@H]1CN(C)Cc1ccc(Oc2ccccc2)cc1`, the cytotoxicity (signal decrease) is 16%.

In the case of `CCS(=O)(=O)N1CCCCN2[C@@H](CO)[C@@H](c3ccc(-c4ccccc4)cc3)[C@@H]2C1`, the cytotoxicity (signal decrease) is 18.2%. As for `N#C[C@@H]1[C@@H](c2ccc(C#Cc3cccc(F)c3)cc2)[C@@H](CO)N1C(=O)C1CCC1`, the cytotoxicity (signal decrease) is 29.1%. As for `C[C@@H]1CN([C@H](C)CO)S(=O)(=O)c2ccc(C#Cc3ccncc3)cc2O[C@@H]1CN(C)S(=O)(=O)c1ccc(F)cc1`, the figure is 27.1%; as for `COc1ccccc1C#Cc1ccc([C@@H]2[C@H](CO)N3CCCCN(C(=O)C4CCCC4)C[C@@H]23)cc1`, 53.5% (active). Consider `C[C@@H]1CN([C@H](C)CO)C(=O)c2cc(C#CC3CCCCC3)cnc2O[C@@H]1CN(C)C(=O)NC1CCCC1`, for which the cytotoxicity (signal decrease) is 26.3%. As for `CCC(=O)N1CCCCN2[C@H](C1)[C@@H](c1ccc(-c3ccc(F)cc3)cc1)[C@@H]2CO`, the cytotoxicity (signal decrease) was 15.5%. On to `C[C@H]1CN([C@@H](C)CO)C(=O)CCCn2cc(nn2)CO[C@H]1CN(C)C(=O)c1ccccc1`, for which the cytotoxicity (signal decrease) was 10.9%. As for `COc1ccc(S(=O)(=O)N(C)C[C@H]2OCCCC[C@H](C)Oc3ccc(NS(=O)(=O)c4ccc(F)cc4)cc3C(=O)N([C@@H](C)CO)C[C@@H]2C)cc1`, the figure is -16.9%; as for `CC(C)C#Cc1ccc2c(c1)O[C@H](CN(C)Cc1ccccc1)[C@H](C)CN([C@@H](C)CO)S2(=O)=O`, 41.7% (active). Next, `CCCNC(=O)N(C)C[C@@H]1Oc2ncc(C#Cc3ccccc3F)cc2C(=O)N([C@@H](C)CO)C[C@H]1C`: -5.73%. As for `COc1ccc(NC(=O)N(C)C[C@H]2OCCCC[C@H](C)Oc3ccc(NC(=O)Nc4ccc(C(F)(F)F)cc4)cc3C(=O)N([C@@H](C)CO)C[C@@H]2C)cc1`, the figure is -11.5%. Consider `O=C(C1CCC1)N1CCCCN2[C@H](CO)[C@H](c3ccc(-c4ccncc4)cc3)[C@@H]2C1`, for which the cytotoxicity (signal decrease) is -4.89%.

As to `C[C@H]1CN([C@@H](C)CO)S(=O)(=O)c2ccc(C3=CCCC3)cc2O[C@@H]1CN(C)Cc1ccccc1`, the cytotoxicity (signal decrease) is 42.4% (active). In the case of `C[C@@H]1CN([C@@H](C)CO)S(=O)(=O)c2ccc(-c3ccncc3)cc2O[C@@H]1CN(C)C(=O)Nc1ccc(F)cc1`, the cytotoxicity (signal decrease) was -4.35%. For `Cc1ccc(-c2ccc([C@H]3[C@H](CO)N4CCCCN(Cc5cncnc5)C[C@@H]34)cc2)cc1`, the cytotoxicity (signal decrease) is 20%. Next, `COc1ccc(-c2ccc3c(c2)[C@@H]2[C@@H](CCN2C(=O)Cc2ccccn2)[C@H](CO)N3C)cc1`: 3.57%.

As to `N#C[C@@H]1[C@H](c2ccc(C#Cc3cccc(F)c3)cc2)[C@@H](CO)N1C(=O)C1CCCC1`, the cytotoxicity (signal decrease) is -6.1%. As to `CC(C)NC(=O)Nc1ccc2c(c1)C(=O)N([C@@H](C)CO)C[C@H](C)[C@H](CN(C)S(=O)(=O)c1ccc(Cl)cc1)OCCCC[C@H](C)O2`, the cytotoxicity (signal decrease) is -22.1%.

With `C[C@H]1CCCCO[C@H](CN(C)Cc2ccccc2)[C@@H](C)CN([C@@H](C)CO)C(=O)c2cc(NC(=O)NC3CCCCC3)ccc2O1`, the cytotoxicity (signal decrease) is 12.5%. `O=C(Cc1ccccc1)N1CC[C@H]2[C@H](CO)Nc3ccc(-c4ccccc4F)cc3[C@H]21`: the cytotoxicity (signal decrease) was -5.9%. Consider `C[C@@H]1CN([C@H](C)CO)S(=O)(=O)c2ccc(C#CCC3CCCC3)cc2O[C@H]1CN(C)C(=O)CC1CC1`, for which the cytotoxicity (signal decrease) was -5.41%.

For the compound `Cc1cccc(-c2ccc([C@@H]3[C@@H](CO)N4CCCCN(S(=O)(=O)c5cccs5)C[C@H]34)cc2)c1`, the cytotoxicity (signal decrease) is 42.5% (active).

With `OC[C@@H]1[C@H](c2ccc(C#CC3(O)CCCC3)cc2)[C@H]2CN(Cc3cncnc3)CCCCN12`, the cytotoxicity (signal decrease) is 13.7%. `CC(C)CC#Cc1ccc2c(c1)O[C@H](CN(C)C(=O)C1CC1)[C@@H](C)CN([C@@H](C)CO)S2(=O)=O`: the cytotoxicity (signal decrease) is 22.1%.

In the case of `Cc1ccc(S(=O)(=O)Nc2ccc3c(c2)C(=O)N([C@H](C)CO)C[C@H](C)[C@H](CN(C)Cc2ccc(Cl)c(Cl)c2)O3)cc1`, the cytotoxicity (signal decrease) is 17%.

On to `CN1c2ccc(-c3ccccc3)cc2[C@H]2[C@H](CCN2C(=O)Cc2ccccn2)[C@H]1CO`, for which the cytotoxicity (signal decrease) is 8.34%. As to `C[C@H](CO)N1C[C@H](C)[C@@H](CN(C)C(=O)Nc2ccnc(N3CCOCC3)c2)OCc2ccccc2-c2ccccc2C1=O`, the cytotoxicity (signal decrease) was 5.45%.

For the origin of these results see PubChem BioAssay AID651742 (Broad Institute, 2012).
